# Tau fibril ThT: qHTS for Inhibitors of Tau Fibril Formation, Thioflavin T Binding | Microtubule-associated protein tau (Homo sapiens), P10636 | Potency, µM (doses to about 57.4 µM), for the others: at the top dose activity, negative = inhibition, usual class: inhibitors | AID 1460, 2008 | recombinant tau K18 P301L, heparin-induced fibrillization, ThT fluorescence | actives 2.1% (n = 270,000); further: nearly all actives have a fitted effect of over 55% in size
# Target sequence (P10636 561-689 P618L limits assumed): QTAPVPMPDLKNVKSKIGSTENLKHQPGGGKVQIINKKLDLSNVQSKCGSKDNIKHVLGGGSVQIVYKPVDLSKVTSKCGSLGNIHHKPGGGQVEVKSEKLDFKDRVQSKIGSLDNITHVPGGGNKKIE
#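 K18 P301L tau (15 uM + 0.24 uM Alexa 594-tagged), heparin 20 uM, NaOAc pH 7, 6 h 37 C; ThT 30 uM, 1 h RT, ex 450/em 510 nm.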
# Sfp inh: qHTS Assay for Inhibitors of Bacillus subtilis Sfp phosphopantetheinyl transferase (PPTase); Potency, µM, for the others: largest response in the series, negative = inhibition, usual class: inhibitors; Biochemical Sfp PPTase activity, qHTS; actives 3.5% (n = 310,000); 4'-phosphopantetheinyl transferase ffp (Bacillus subtilis), Q9F4F7;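 further: the enzyme is Sfp with the accession as filed and its product quenches rhodamine fluorescence; 0% = enzyme reaction without inhibitor and -100% = no enzyme wells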
#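 Buffer: 50 mM Hepes-Na pH 7.6, 10 mM MgCl2, 0.01% Nonidet P-40, 0.01% BSA. Enzyme 15 nM, pre-exposed to compound 15 min; substrates then added and fluorescence change tracked over 30 min.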
# Tau fluor cs: Counterscreen qHTS for Inhibitors of Tau Fibril Formation, Fluorescence Polarization; tau K18 P301L Alexa594 fluorescence, heparin fibrillization; Potency, µM (titrated, usually from 57.7 µM), without a hit: at the top dose activity change, negative = decrease; actives 0.93% (n = 280,000); further: nearly all actives have a fitted effect of over 55% in size
#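 Human tau K18 P301L (15 uM unlabeled, 0.24 uM Alexa 594-labeled) in 100 mM sodium acetate pH 7 with 20 uM heparin, 6 hr at 37 C. ThT 30 uM added, 1 hr ambient; Alexa 594 FP and total fluorescence read at 555/632 nm.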
# PLK1 PBD block: qHTS for Inhibitors of PLK1-PDB (polo-like kinase 1 - polo-box domain): Primary Screen; Potency, µM, for inactives: max response, negative = inhibition, usual class: inhibitors; Plk1 PBD binding of FITC phosphopeptide, fluorescence polarization; Serine/threonine-protein kinase PLK1 (Homo sapiens), P53350; actives 2.8% (n = 360,000); further: series mostly up to about 57 µM; nearly all actives have a fitted effect of over 65% in size
# Target sequence (P53350 whole entry, looked up, the tested form may be a part): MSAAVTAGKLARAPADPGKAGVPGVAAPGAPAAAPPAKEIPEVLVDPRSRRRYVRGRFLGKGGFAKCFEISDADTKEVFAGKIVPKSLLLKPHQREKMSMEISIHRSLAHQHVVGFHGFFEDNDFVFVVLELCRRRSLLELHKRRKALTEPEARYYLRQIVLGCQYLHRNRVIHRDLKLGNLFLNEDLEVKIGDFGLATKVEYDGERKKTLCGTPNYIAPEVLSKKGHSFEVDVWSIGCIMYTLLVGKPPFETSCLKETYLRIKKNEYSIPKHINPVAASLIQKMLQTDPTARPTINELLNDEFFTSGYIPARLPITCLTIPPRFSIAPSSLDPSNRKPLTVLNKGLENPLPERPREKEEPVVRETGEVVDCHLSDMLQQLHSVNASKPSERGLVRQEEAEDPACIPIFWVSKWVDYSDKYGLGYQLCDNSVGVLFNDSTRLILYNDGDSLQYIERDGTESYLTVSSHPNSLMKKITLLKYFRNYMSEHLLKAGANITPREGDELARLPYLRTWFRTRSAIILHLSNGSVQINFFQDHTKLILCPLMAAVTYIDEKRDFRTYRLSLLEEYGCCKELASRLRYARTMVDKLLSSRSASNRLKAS
# Tau FP inhib: qHTS for Inhibitors of Tau Fibril Formation, Fluorescence Polarization; actives 0.39% (n = 280,000); Potency, µM (doses to about 57.7 µM), inactives show at the highest dose activity, negative = inhibition, usual class: inhibitors; K18 P301L tau heparin fibrillization, Alexa594 FP, 6 h; Microtubule-associated protein tau (Homo sapiens), P10636; AID 1468, 2008; further: nearly all actives have a fitted effect of over 55% in size
#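 Heparin (20 uM) drove fibril formation of recombinant tau K18 P301L, 15 uM unlabeled with 0.24 uM Alexa 594 label, for 6 hr at 37 C in 100 mM sodium acetate pH 7. Fluorescence polarization (555/632 nm) read 1 hr after 30 uM ThT.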
# VDR inhibitor: Inhibitors of the vitamin D receptor (VDR): qHTS | Vitamin D3 receptor (Homo sapiens), P11473 | actives 0.93% (n = 400,000) | Potency, µM, for the others: max response, negative = inhibition, usual class: inhibitors | VDR-SRC2-3 peptide fluorescence polarization, 2 h
#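 Two reagent solutions held at 4 deg C in the dark were dispensed, compounds pinned at 23 nl, and the mixture incubated 2 h at room temperature. Read-out: fluorescence polarization of VDR–SRC2-3 peptide binding.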
# Active calls of the source: *; u = inconclusive; x = no result shown; [ ] = another dose, or the depositor's remark. Rows were chosen to be rich in hits. Some 6% of all compounds tested hit in one or more screens of this group. The call rests on the fitted dose curve; in most records, active means well fitted curve in the direction sought with a large enough effect; inconclusive means small, poorly fitted or top-dose-only effect, or another doubt; inactive means no such curve, though single readings can be large; an effect the other way counts as inactive or inconclusive. Unless noted, on the % scale 0 is the no-effect control and ±100 the full control effect; potency means the concentration at half of the fitted maximal effect.
SMILES,Tau fibril ThT,Sfp inh,Tau fluor cs,PLK1 PBD block,Tau FP inhib,VDR inhibitor
CNC(=O)c1nnsc1S(=O)(=O)c1ccc(Cl)cc1,-8.9%,7.08µM*,-0.2%,11.9µM*,-6.7%,10µM*
COc1cccc(C(=O)NN2CCOCC2)c1,x,x,x,-15.5%,x,-3.3%
CC(S)C(=O)NCC(=O)O (stereo not given),u,-18.6%,-16.3%,x,u,1.0%
COc1ccccc1NC(=S)NCCc1c[nH]c2ccccc12,-13.3%,-2.1%,-25.0%,3.36µM*,14.3%,-17.2%
C/C(=N/Nc1cc(-c2ccccc2)nc(-c2ccccc2)n1)c1ccc(O)cc1,u,6.5%,7.08µM*[quencher],-0.4%,u,-13.9%
CCCCCNC(=O)C(c1ccc(OC)cc1)n1c(=O)c(-c2cc3ccccc3[nH]2)nc2ccccc21 (stereo not given),x,x,x,4.1%,x,x
CN(CC(=O)Nc1ccc(F)c(F)c1F)C(=O)C1CCCN1C(=O)c1cccs1 (stereo not given),x,x,x,-5.9%,x,x
CCCNC(=S)Nc1ccc2nc(-c3ccccn3)c(-c3ccccn3)nc2c1,-1.9%,17.8µM*,-8.2%,-7.1%,-0.1%,-10.6%
Cc1ccc(C)c(C(=O)COC(=O)Cn2c(C)csc2=O)c1,x,-3.8%,x,-9.0%,x,34.7%
O=C(O)c1ccc(N/N=C/c2ccc(-c3ccc(Br)cc3)o2)cc1,x,1.5%,x,u,x,-0.5%
COc1ccc(/C=N/Nc2ccc(C(=O)O)cc2)cc1Br,7.08µM*,-1.5%,u,-17.7%,6.6%,-3.6%
CCCC(C)c1nnc(NC(=O)C2CCCO2)s1 (stereo not given),u,12.6µM*,15.2%,29.9µM*,4.3%,-17.5%
O=C(NC1CCCc2ccccc21)c1cc(S(=O)(=O)N2CCOCC2)ccc1F (stereo not given),-4.0%,-5.8%,-4.0%,-6.2%,2.2%,-10.7%
Cc1ccc(S(=O)(=O)N2CCOCC2)cc1C(=O)Nc1nc(-c2ccccn2)cs1,x,x,x,16.8µM*,x,u
Clc1cnc(N/N=C/c2ccco2)c(Cl)c1,-1.0%,79.4µM*,-3.3%,-4.8%,2.8%,-16.4%
CCCCCc1cc(=O)oc2c(C(CCN3CCCC(C)C3)c3cc(OC)c(OC)c(OC)c3)c(OC)cc(OC)c12 (stereo not given),u,-0.2%,-14.4%,-7.9%,-7.5%,-7.1%
CCOc1ccc(C2=CSC3=NCCN23)cc1Cl,x,u,x,u,x,79.4µM*
Cc1ccc(CNc2ccc3cc(S(=O)(=O)N4CCCCC4)ccc3n2)cc1,4.6%,x,u,x,-11.7%,13.0%
CC(C)=CCN1CCN(CCC2=C(C)CCCC2(C)C)CC1CCO (stereo not given),-4.6%,16.3%,-2.3%,-13.4%,-5.4%,-7.6%
O=C(Nc1ccc(OC(F)(F)F)cc1)C(Cc1ccccc1)NS(=O)(=O)c1cccc2nsnc12 (stereo not given),5.0%,x,u,x,15.8µM*,2.5%
Cc1noc(C)c1C(=O)OCC(=O)/C=C1/N(C)c2ccccc2C1(C)C,x,x,x,0.1%,x,-11.9%
COc1cc(NS(=O)(=O)c2cc3c(cc2C)n(C)c(=O)c(=O)n3C)cc(OC)c1,5.2%,x,1.0%,x,-0.1%,1.2%
COc1cc(CNc2ccc3[nH]c(=O)[nH]c3c2)cc(Cl)c1OCC(=O)NC(C)(C)C,11.2µM*,11.2µM*,u,u,u,-4.6%
CC(=O)N/C(=C\c1ccccc1)C(=O)OC(C)C(=O)NCc1ccccc1 (stereo not given),x,x,x,-16.1%,x,-21.1%
COc1ccc(C2C3=C(CC(C)(C)CC3=O)Nc3c2c(=O)n(C)c(=O)n3C)cc1OC (stereo not given),-0.8%,25.8%,2.6%,11.9µM*,-2.3%,u
SMILES,Tau fibril ThT,Sfp inh,Tau fluor cs,PLK1 PBD block,Tau FP inhib,VDR inhibitor
CC1CCCCN1C(=O)CSc1nc(-c2ccccc2)cn1N (stereo not given),0.2%,-15.2%,1.5%,23.8µM*,0.7%,u
Cc1[nH]c2ccccc2c1/C=N/NC(=O)C1CC1(c1ccccc1)c1ccccc1 (stereo not given),u,2.4%,5.01µM*[quencher],0.1%,-5.2%,-29.8%
CCCCCCOC(=O)C[N+](C)(C)CCOC1CC2CCC1(C)C2(C)C (stereo not given),u,u,-20.1%,-2.2%,3.1%,6.9%
COc1ccc(N=c2ssnc2Cl)cc1,12.6µM*,8.91µM*,-24.3%,1.68µM*,u,u
CC(=C/c1ccco1)/C=N/N1CCN(c2ccccc2)CC1,14.1µM*,16.8%,-28.9%,-7.7%,0.8%,0.6%
Cc1cc(C)cc(NC(=O)C2CCN(S(C)(=O)=O)CC2)c1,x,9.3%,x,-10.1%,x,-5.7%
Cc1cc(C)c(C#N)c(SCSCc2ccccc2)n1,-15.0%,20µM*,-22.6%,u,u,-6.0%
CO/N=C/c1ccc(Sc2ccccc2N)c([N+](=O)[O-])c1,u,-10.2%,28.2µM*[quencher],-2.8%,4.6%,-1.3%
C=CCn1c(O)c(N=O)c2ccccc21,-17.7%,6.9%,-17.7%,2.4%,-1.6%,-0.5%
O=C(O)c1ccc(NC2=C(Cl)C(=O)c3ccccc3C2=O)cc1,1.41µM*,22.4µM*,1.78µM*[quencher],5.32µM*,3.55µM*,u
CCCCn1c(=O)[nH]c2nc3cc(NC(C)=O)ccc3nc2c1=O,x,10.5%,-24.8%,-15.3%,-1.7%,5.9%
Cc1ccc(Cc2c(-c3ccc(Cl)cc3)nc3c(C)cc(Br)cn23)cc1,x,x,x,-23.5%,x,x
BrC(/C=N/Nc1nc(N2CCOCC2)nc(N2CCOCC2)n1)=C/c1ccccc1,u,79.4µM*,-12.4%,-5.4%,-1.0%,-1.1%
Nc1ccc2cc3[nH]c4cc(N)ccc4c3nc2c1,x,x,x,2.38µM*,x,33.4%
Cc1ccc(C(=O)/C=C/c2cn(CC(O)CN3CCCCCC3)c3ccccc23)cc1 (stereo not given),12.6µM*,x,u,x,-20.5%,8.0%
N#Cc1c(C(F)(F)F)cc(-c2cccs2)nc1SCC(=O)Nc1ccccc1F,u,x,3.7%,x,-13.9%,13.7%
O=C1CSC(c2cccs2)N1c1ccccc1 (stereo not given),1.9%,16.3%,2.0%,-4.5%,-3.2%,8.8%
CC(C)C(=O)OCc1cn(-c2ccc(Cl)c(Cl)c2)nn1,-5.7%,-1.8%,-9.8%,21.2µM*,0.1%,-9.7%
O=C(CSc1nc(=O)n(Cc2ccco2)c2c1CCC2)NCc1ccccc1Cl,-2.1%,x,-4.1%,x,-5.7%,19.5%

# High-throughput results from PubChem.
